Measured values taken from ChEMBL document CHEMBL3988442, “University of Dundee, Small-Polar-MMV Screening Library” (2021).
Among all 48,000 compounds or so, about 13,000 (27%) showed an effect of 50% or more. Some of the results follow.

system: Wolbachia pipientis; experiment: Anti-Wolbachia Cell-Based Screen; type: functional; set-up: scale not given: in the data most compounds retested in dose-response had high values; conditions: 5 µM

| Structure (SMILES) | Percent Effect [%] |
| --- | --- |
| O=C(COc1ccccc1O)N1CCOC(C(F)(F)F)C1 (stereo unspecified) | 13.92 |
| CCN(CCSc1ccccc1)C(=O)c1cn([C@H]2CC[C@@H](N)CC2)nn1 | -3.362 |
| CCc1nc2c(c(N(C)Cc3nncn3CCOC)n1)CCNCC2 | 0.734 |
| Cc1ccccc1CSc1nc(N)cc(N2CCC(CC(N)=O)CC2)n1 | 7.144 |
| CCc1noc(CS(=O)(=O)C(C)c2nc(C3CC3)no2)n1 (stereo unspecified) | -17.73 |
| CC(=O)N1N=C(c2cccs2)OC1C(=O)Nc1ccccc1 (stereo unspecified) | 103.8 |
| Cc1cc(NC(=O)N(C)CCN2CCN(c3ccccc3)CC2)on1 | -6.324 |
| O=C(COCc1nc(-c2ccncc2)no1)NC1CCCCC1 | -10.3 |
| CCCNS(=O)(=O)Cc1ccc(Br)cc1 | -14.67 |
| Cc1nocc1C(=O)N1CCCC2(CCN(c3ccsc3)C2=O)C1 (stereo unspecified) | 2.801 |
| O=C(O)C(F)(F)F.O=C(O)C(F)(F)F.c1ccc(CN2CCc3nnc(CN4CCCCC4)n3CC2)nc1 | -3.311 |
| O=C(C[S+]([O-])Cc1c(F)cccc1Cl)N1CCc2sccc2C1 (stereo unspecified) | 13.7 |
| CC(=O)c1ccc(N2CCC3(CC2)CC(=O)N(C)C3)nc1 | 9.989 |
| CC(=O)c1ccc(NCc2cc3n(n2)CCCN(S(C)(=O)=O)C3)nc1 | -0.5632 |
| O=S(=O)(NCCNc1cc(-n2cccn2)ncn1)c1cccs1 | 12.03 |
| CCO[C@@H]1CO[C@@]2(CCCN(Cc3scnc3C)C2)C1.O=C(O)C(F)(F)F | -0.3895 |
| Cc1cc(C)c(CNC(=O)C2CCCN(c3cnccn3)C2)c(=O)[nH]1 (stereo unspecified) | 0.7586 |
| Cn1cc(C2CCCN2C(=O)c2cnc(-c3cccs3)s2)cn1 (stereo unspecified) | 79.27 |
| CC(=O)NC1(C(=O)N2CCCN(c3cccnn3)CC2)CCCCC1 | 1.939 |
| CC(C)(C)N1CCN(C(=O)Nc2cc(C(F)(F)F)c[nH]c2=O)CC1 | 82.7 |
| O=C(C1CC(=O)N(c2n[nH]c3cc(Br)ccc23)C1)N1CCOCC1 (stereo unspecified) | 93.25 |
| O=C(c1cc2c(s1)CCC2)N1CCC(c2ccncc2)CC1 | 202.7 |

| Structure (SMILES) | Percent Effect [%] |
| --- | --- |
| CC(CCc1cccc(F)c1)NC(=O)NCc1ncnn1C (stereo unspecified) | -8.39 |
| CCC(C)NC(=O)c1ccc(CNC(=O)CC(C)(C)C)cc1 (stereo unspecified) | 3.529 |
| Cc1cccc(CN2CCOC3(COCCN(CCN(C)C)C3)C2)n1.O=C(O)C(F)(F)F.O=C(O)C(F)(F)F.O=C(O)C(F)(F)F (stereo unspecified) | -6.557 |
| CN(CCC1CCOCC1)[C@@H]1c2ccccc2C2(CCNCC2)[C@H]1O | -1.046 |
| Cc1ccnc(C2(C)CCCN2S(=O)(=O)c2c(C)noc2C)n1 (stereo unspecified) | 125.2 |
| Cc1ccc(F)c(S(=O)(=O)NCc2[nH]ncc2Br)c1 | -8.756 |
| CCOCC1CN(C(=O)N(C)C)Cc2nnn(CC3CC3)c21 (stereo unspecified) | -7.85 |
| CCc1csc(CNC(=O)C(CC)n2cccn2)n1 (stereo unspecified) | -1.307 |
| Cc1cccc(SC2CCN(C(=O)CCNS(C)(=O)=O)CC2)c1 | 90.55 |
| CNC(=O)C(C)(C)N1CCC[C@H]1C(=O)NC(C)(C)C | -3.15 |
| CC(Oc1ccccc1C(F)(F)F)C(=O)NCCNC(=O)C1CC1 (stereo unspecified) | -69.67 |
| Cc1nc(N(C)C)nc(C)c1NS(=O)(=O)c1ccc(OC(F)(F)F)cc1 | 120.1 |
| Cc1ncsc1CN1CC[C@H]2OCC[C@@]2(C(=O)NCC2CC2)C1 | 4.364 |
| CCc1nnc(CNCC2CCCN2c2cccnn2)o1 (stereo unspecified) | 6.974 |
| Cc1cccc(COc2ccccc2C(=O)N2CCC(C(N)=O)CC2)c1 | 0.1214 |
| CC(c1ccc(C(=O)NCCc2nc(N)cc(O)n2)o1)N1CCCCC1 (stereo unspecified) | 6.141 |
| COc1ccc(OCc2cc(C(=O)N3CCN[C@H](C)C3)n[nH]2)c(Cl)c1 | -13.06 |
| O=C(NCc1cccnc1)c1cn(CCc2ccccc2)nn1 | 77.17 |
| Cc1ccc(CNCC2CCc3nnc(C(C)C)n3C2)s1 (stereo unspecified) | -11.01 |
| Cn1ccc(NC(=O)CN2C[C@H]3CC[C@@H]2CN(Cc2ccccn2)C3)n1 | -23.26 |
| Cc1nn(C)c2nc(N3CCCCC3c3ccc(F)cc3)sc12 (stereo unspecified) | 106.8 |
| CC(NCC1CCN(CCO)CC1)c1ccc(Cl)cc1 (stereo unspecified) | 5.926 |

| Structure (SMILES) | Percent Effect [%] |
| --- | --- |
| Cc1cc(CN2CCN(C(=O)c3sccc3C3CC3)CC2)on1 | -1.767 |
| COc1ccc(S(=O)(=O)NC(=O)c2c(C)noc2C(C)C)cc1OC | 2.156 |
| Cc1ccc(CC(=O)N2CCCn3nnc(Cn4cccn4)c3C2)cc1 | -8.474 |
| CCS(=O)(=O)CCSc1ccc(Cl)cc1 | 82.02 |
| O=C(c1ccc(CN2CC(n3cccn3)C2)cc1)N1CCCC1 | 6.953 |
| COC(=O)CCc1c(C)nn(-c2nc(C)cc(=O)[nH]2)c1C | 2.472 |
| NC(=O)C1CN(C(=O)Nc2ccccc2-c2cccs2)CCO1 (stereo unspecified) | -5.73 |
| COc1ccc(OC)c2c(C)cc(N(C)CCO)nc12 | -15.31 |
| CC(C)(O)C1CCN(C(=O)Nc2nc(-c3ccccc3)ns2)CC1 | 6.519 |
| CC1CN(C(=O)Nc2cc(C(F)(F)F)c[nH]c2=O)CC(C)(C)O1 (stereo unspecified) | 113.6 |
| CCCc1cc(C(=O)NCCCC(=O)N2Cc3ccccc3C2)[nH]n1 | -1.2 |
| O=S(=O)(NCc1ccccc1Cn1cncn1)N1CCCCC1 | 112.9 |
| COc1cccc(CNC(=O)c2cccnc2N)c1 | 120.4 |
| COc1cccc(C(=O)NCc2ccccc2S(=O)(=O)N(C)C)c1 | 16.54 |
| CC(C)(C)NS(=O)(=O)c1cc(NC(=O)C2CC2)ccc1F | -6.714 |
| COc1ccccc1-n1c(CC(C)C)nnc1SCC(=O)O | -51.76 |
| CCc1nc(CC)n(CC(=O)N(C)CC(F)(F)F)n1 | 0.1098 |
| O=c1cc(CNCc2ccc3c(c2)OCO3)nc2ccccn12 | 121 |
| COc1ccnc(N2CCN(C(C)c3nc(C)no3)CC2)n1 (stereo unspecified) | -3.819 |
| NC(=O)C1CCN(C(=O)NCc2ccccc2Cn2cncn2)CC1 | -13.11 |
| COCCCN1CC2(CCN(C(=O)c3ccc(=O)n(C)c3)CC2)CC1=O | 118.9 |
| Cc1c[nH]c(CN(C)C(C(=O)O)c2c(F)cccc2Cl)n1 (stereo unspecified) | 11.8 |
